From ChEMBL document CHEMBL2218924, “A broad activity screen in support of a chemogenomic map for kinase signalling research and drug discovery” (Biochem J, 2013)

Each compound was assayed against T1, Serine/threonine-protein kinase Sgk3 (Homo sapiens) (UniProt Q96BR1). Conditions: at 10 µM.
T1 sequence (whole entry): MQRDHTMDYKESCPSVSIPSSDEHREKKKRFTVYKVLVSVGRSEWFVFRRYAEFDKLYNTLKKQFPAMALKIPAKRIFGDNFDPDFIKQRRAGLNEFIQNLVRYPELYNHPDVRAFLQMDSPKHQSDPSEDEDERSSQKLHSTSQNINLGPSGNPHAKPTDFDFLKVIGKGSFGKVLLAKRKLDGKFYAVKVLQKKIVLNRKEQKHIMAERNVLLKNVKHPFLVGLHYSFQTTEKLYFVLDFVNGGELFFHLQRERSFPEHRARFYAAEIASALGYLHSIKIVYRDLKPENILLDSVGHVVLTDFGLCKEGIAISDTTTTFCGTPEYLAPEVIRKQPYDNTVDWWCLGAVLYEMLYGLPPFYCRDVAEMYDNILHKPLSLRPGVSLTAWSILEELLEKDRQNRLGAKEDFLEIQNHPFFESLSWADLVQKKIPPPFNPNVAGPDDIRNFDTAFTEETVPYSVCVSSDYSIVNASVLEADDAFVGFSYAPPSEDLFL

SMILES	residual activity [%]
Nc1nccc(-c2c(-c3ccc(F)cc3)ncn2C2CCNCC2)n1	75
O=C1Nc2ccccc2/C1=C\c1c(Cl)[nH]c2ccccc12	79
O=C(NC(NC(=S)Nc1ccc(F)c([N+](=O)[O-])c1)C(Cl)(Cl)Cl)C(c1ccccc1)c1ccccc1 (stereo not given)	77
O=C(O)/C=C/c1cc(Br)c(Br)c(Br)c1Br	84
CCN1/C(=C/C(C)=O)Sc2ccc(OC)cc21	65
CC(C)N(CCC(=O)c1ccc2ccccc2c1)Cc1ccccc1	85
Cn1sc(=O)n(Cc2ccccc2)c1=O	86
Nc1ncnc2c1cnn2-c1ccccc1	93
CN([C@@H](Cc1ccc(OS(=O)(=O)c2cccc3cnccc23)cc1)C(=O)N1CCN(c2ccccc2)CC1)S(=O)(=O)c1cccc2cnccc12	83
COc1ccc(Cl)cc1NC(=O)Nc1cc(C)nc2ccccc12	78
O=C(c1ccccc1)c1ccc(N2CCOCC2)cc1O	88
O=C1Cc2c([nH]c3ccc(Br)cc23)-c2ccccc2N1	83
O=c1cc(N2CCOCC2)oc2c(-c3ccccc3)cccc12	74
CCCCc1c(-c2ccc(O)cc2)[nH]c2nccnc12	75
CC(C)[C@H](CO)Nc1nc(Nc2cc(N)cc(Cl)c2)c2ncn(C(C)C)c2n1	92
NCCNc1ncc(C(N)=O)c(Nc2cccc(C(F)(F)F)c2)n1	66
N#C/C(=C\c1ccc(O)c(O)c1)C(=O)NCc1ccccc1	73
N#Cc1c(NC(=O)c2cccc3ccccc23)sc2c1CCCC2	86

The compounds below were run against Serine/threonine-protein kinase SIK1 (Homo sapiens) (UniProt P57059). Conditions: at 1 µM.
Sequence of Serine/threonine-protein kinase SIK1 (Homo sapiens) (P57059 whole entry): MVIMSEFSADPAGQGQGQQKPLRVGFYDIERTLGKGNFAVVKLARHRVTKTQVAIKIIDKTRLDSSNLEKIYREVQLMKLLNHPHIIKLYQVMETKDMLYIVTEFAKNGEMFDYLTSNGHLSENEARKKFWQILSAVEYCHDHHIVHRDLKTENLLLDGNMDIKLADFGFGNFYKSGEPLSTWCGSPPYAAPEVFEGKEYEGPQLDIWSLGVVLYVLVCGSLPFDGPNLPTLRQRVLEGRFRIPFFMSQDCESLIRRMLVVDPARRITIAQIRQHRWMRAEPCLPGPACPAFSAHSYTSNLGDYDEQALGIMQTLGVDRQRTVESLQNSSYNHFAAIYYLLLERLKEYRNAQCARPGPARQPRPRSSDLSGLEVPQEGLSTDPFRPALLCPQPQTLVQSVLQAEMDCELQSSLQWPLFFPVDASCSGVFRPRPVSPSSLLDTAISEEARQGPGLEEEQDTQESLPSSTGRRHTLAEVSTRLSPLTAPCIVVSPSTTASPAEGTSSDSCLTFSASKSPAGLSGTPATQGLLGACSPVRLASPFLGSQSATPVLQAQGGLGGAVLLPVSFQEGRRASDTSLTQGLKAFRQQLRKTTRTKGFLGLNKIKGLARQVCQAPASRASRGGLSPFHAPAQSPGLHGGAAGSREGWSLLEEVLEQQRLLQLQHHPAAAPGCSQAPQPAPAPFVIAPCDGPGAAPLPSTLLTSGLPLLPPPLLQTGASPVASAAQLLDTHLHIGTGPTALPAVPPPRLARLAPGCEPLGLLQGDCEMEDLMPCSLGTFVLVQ

SMILES	residual activity [%]
Nc1nccc(-c2c(-c3ccc(F)cc3)ncn2C2CCNCC2)n1	132
O=c1c(-c2ccc(F)cc2)c(-c2ccncc2)[nH]n1-c1ccc(Cl)cc1	141
O=C1Nc2ccccc2/C1=C\c1c(Cl)[nH]c2ccccc12	120
O=C(NC(NC(=S)Nc1ccc(F)c([N+](=O)[O-])c1)C(Cl)(Cl)Cl)C(c1ccccc1)c1ccccc1 (stereo not given)	136
COc1ccc(-c2cnc3c(-c4ccsc4)cnn3c2)cc1	87
CC(C)N(CCC(=O)c1ccc2ccccc2c1)Cc1ccccc1	79
Oc1cccc(-c2nc(N3CCOCC3)c3oc4ncccc4c3n2)c1	91
NC(=O)c1cccc(-c2cc(Nc3ccc(OC(F)(F)F)cc3)ncn2)c1	96
Fc1ccc(-c2nc3n(c2-c2ccncc2)CCS3)cc1	139
COc1cc2ncnc(Nc3cccc(Cl)c3)c2cc1OC	84
CC(C)(C)c1nc2c3ccc(F)cc3c3c(=O)[nH]ccc3c2[nH]1	31
COc1ccc(Cl)cc1NC(=O)Nc1cc(C)nc2ccccc12	93
O=C1Cc2c([nH]c3ccc([N+](=O)[O-])cc23)-c2ccccc2N1	100
O=C(c1ccccc1)c1ccc(N2CCOCC2)cc1O	97
O=C1Cc2c([nH]c3ccc(Br)cc23)-c2ccccc2N1	91
CCCCc1c(-c2ccc(O)cc2)[nH]c2nccnc12	69
O=S(=O)(c1cccc2cnccc12)N1CCCNCC1	126
N#C/C(=C1/Nc2ccccc2S1)c1ccnc(NCCc2cccnc2)n1	146
NCCNc1ncc(C(N)=O)c(Nc2cccc(C(F)(F)F)c2)n1	63
O=C(Nc1nc2ccccc2n1CCN1CCOCC1)c1cccc([N+](=O)[O-])c1	70
N#C/C(=C\c1ccc(O)c(O)c1)C(=O)NCc1ccccc1	88
N#Cc1c(NC(=O)c2cccc3ccccc23)sc2c1CCCC2	136
